Each compound was assayed against Platelet-derived growth factor receptor beta (Homo sapiens) (UniProt P09619). Settings: at 0.1 µM.
Sequence of Platelet-derived growth factor receptor beta (Homo sapiens) (P09619 whole entry): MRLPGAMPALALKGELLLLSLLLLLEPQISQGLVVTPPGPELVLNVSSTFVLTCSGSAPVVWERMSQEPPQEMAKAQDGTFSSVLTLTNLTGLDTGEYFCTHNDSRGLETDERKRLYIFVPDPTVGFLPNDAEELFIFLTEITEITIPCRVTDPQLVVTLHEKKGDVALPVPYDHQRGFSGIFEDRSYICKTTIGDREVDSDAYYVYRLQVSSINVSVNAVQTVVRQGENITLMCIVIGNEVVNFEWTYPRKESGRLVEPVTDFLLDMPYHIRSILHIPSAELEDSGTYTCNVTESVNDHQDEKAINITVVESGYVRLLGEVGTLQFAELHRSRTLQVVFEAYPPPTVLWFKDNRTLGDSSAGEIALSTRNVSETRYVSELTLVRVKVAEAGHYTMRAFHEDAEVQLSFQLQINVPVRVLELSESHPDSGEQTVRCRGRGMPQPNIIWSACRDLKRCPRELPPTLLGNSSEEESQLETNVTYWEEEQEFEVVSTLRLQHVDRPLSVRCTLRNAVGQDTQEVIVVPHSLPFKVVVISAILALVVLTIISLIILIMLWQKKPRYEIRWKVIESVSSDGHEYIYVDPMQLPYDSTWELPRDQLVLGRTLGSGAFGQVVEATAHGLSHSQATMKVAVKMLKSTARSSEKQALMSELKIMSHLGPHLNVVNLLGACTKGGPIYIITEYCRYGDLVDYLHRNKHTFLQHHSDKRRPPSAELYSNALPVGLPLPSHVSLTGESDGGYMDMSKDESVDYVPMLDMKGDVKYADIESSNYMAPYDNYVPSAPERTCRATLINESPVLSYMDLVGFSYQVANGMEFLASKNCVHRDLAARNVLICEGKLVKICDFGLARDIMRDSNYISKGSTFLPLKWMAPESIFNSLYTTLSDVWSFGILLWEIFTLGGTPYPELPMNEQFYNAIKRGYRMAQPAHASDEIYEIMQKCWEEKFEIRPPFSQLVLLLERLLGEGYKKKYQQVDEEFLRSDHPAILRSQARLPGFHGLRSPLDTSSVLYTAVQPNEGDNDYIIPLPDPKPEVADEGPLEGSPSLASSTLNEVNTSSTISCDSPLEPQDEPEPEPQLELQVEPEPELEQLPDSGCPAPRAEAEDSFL
Work on `CCC(=O)Nc1ccc(C)c(-c2ccc(C(=O)NCC3CC3)cc2)c1` yielded an inhibition of -0.7%.
Work on `CN(C)CCOc1ccc(-c2cc(-c3ccc4c(c3)CCC4=NO)c(-c3ccncc3)o2)cc1` yielded an inhibition of 2.38%.
`c1ccc(-c2n[nH]cc2-c2ccnc(-c3ccc(OCCN4CCOCC4)cc3)c2)nc1` gave an inhibition of 16.2%.
In the case of `COc1cccc(/C=N/Nc2ncnc3c2cnn3-c2cccc(OC)c2)c1`, the inhibition is reported as 4.05%.
`NCc1ccc(-n2c(-c3nonc3N)nc3cnccc32)cc1` showed an inhibition of 9.08%.
Work on `Cc1ccc(C(=O)NC2CCC2)cc1-c1ccc(C(=O)NCC2CC2)cc1` yielded an inhibition of -0.12%.
With `COc1cc(Nc2ncc3c(C)nc(-c4cccc(Oc5ccccc5)c4)n3n2)cc(OC)c1OC` the inhibition was 0.58%.
With `Fc1ccc(-c2ncn(C3CCNCC3)c2-c2ccnc(Oc3ccc(F)c(F)c3)n2)cc1` the inhibition was 5.46%.
Compound `COC(=O)Nc1nc2ccc(Sc3ccc(NC(=O)Nc4cc(C(F)(F)F)ccc4F)cc3)cc2[nH]1` has an inhibition of 4.35%.
`NC(=O)c1cc(-c2ccc(F)cc2)cc(-c2ccncc2)c1N` gave an inhibition of 2.02%.
Compound `CN(C)CCCNc1nccc(-c2c(-c3ccc(F)cc3)nn3cc(C(F)(F)F)ccc23)n1` has an inhibition of 6.34%.
`CCc1nccc2c1nc(-c1nonc1N)n2CC` was tested, and the inhibition was 2.42%.
With `COc1ccc(-c2ccc3c(NC(=O)C4CC4)n[nH]c3n2)cc1` the inhibition was 1.45%.
`O=C1Nc2ccc(I)cc2C1=Cc1cc(Br)c(O)c(Br)c1` gave an inhibition of 0.08%.
`O=C(Nc1n[nH]c2nc(-c3ccc(O)cc3)c(Br)cc12)C1CC1` was tested, and the inhibition was 12%.
`CS(=O)(=O)CCNCc1cc(-c2cc3c(Nc4ccc(OCc5cccc(F)c5)c(Cl)c4)ncnc3s2)cs1` was tested, and the inhibition was 4.84%.
Work on `Cc1nnc(-c2ccc(C)c(-c3ccc(C(=O)NCc4ccc(Cl)cc4)cc3)c2)o1` yielded an inhibition of 1.36%.
Work on `Cc1ccc(C(=O)NC(C)C)cc1-c1ccc(C(=O)NCC2CC2)cc1` yielded an inhibition of 0.76%.
In the case of `O=C(Nc1ccc(Oc2ccc3[nH]c(NC(=O)c4ccccc4)nc3c2)cc1)Nc1cc(C(F)(F)F)ccc1F`, the inhibition is reported as 9.24%.
For `COc1cc(C)c(N(C)C(=O)CN(C)C)cc1Nc1nc(Nc2cccc(F)c2C(N)=O)c2cc[nH]c2n1`, the inhibition was 0.52%.
Compound `CN(C)c1ccc2c(c1)/C(=C/Nc1ccc(S(N)(=O)=O)cc1)C(=O)N2` has an inhibition of 26.8%.
Work on `c1ccc(Oc2ccc(Nc3ncc(-c4ccccc4)o3)cc2)cc1` yielded an inhibition of 3.82%.
With `COc1cccc(-n2cnc3c(N/N=C/c4ccncc4)ncnc32)c1` the inhibition was 13.2%.
`Fc1ccc(-c2ncn(C3CCNCC3)c2-c2ccnc(Oc3ccc(Oc4ccccc4)cc3)n2)cc1` was tested, and the inhibition was 2.57%.
`O=C(NCC1CC1)c1ccc(-c2cccc(C(=O)NC3CC3)c2)cc1` was tested, and the inhibition was 9.04%.
`N#Cc1ccc(Oc2nccc(-c3c(-c4ccc(F)cc4)ncn3C3CCNCC3)n2)cc1` was tested, and the inhibition was 2.5%.
Compound `COc1ccc2cc(-c3c(-c4ccncc4)nc(-c4ccc(S(C)(=O)=O)cc4C)n3C)ccc2c1` has an inhibition of 2.38%.
For `C/C(Nc1ccc(S(N)(=O)=O)cc1)=C1/C(=O)Nc2ccccc21`, the inhibition was 9.96%.
Compound `Fc1ccc(-c2c(-c3ccncc3)nc3n2CCS3)cc1` has an inhibition of 1.36%.
`C#Cc1cccc(Nc2ncnc3ccc(OCCCCNCCS(C)(=O)=O)cc23)c1` gave an inhibition of 9.53%.
`COc1ccc2ncn(-c3cc(O[C@H](C)c4ccccc4Cl)c(C(N)=O)s3)c2c1` showed an inhibition of 5.46%.
Work on `Fc1ccc(-c2nc3n(c2-c2ccncc2)CCS3)cc1` yielded an inhibition of 3.87%.
For `CCS(=O)(=O)c1ccc(OC)c(Nc2ncc(-c3cccc(-c4ccccc4F)c3)o2)c1`, the inhibition was 17.1%.
`Nc1nccc(-c2c(-c3ccc(F)cc3)ncn2C2CCC(O)CC2)n1` (centres undefined) showed an inhibition of 5.21%.

Reference: ChEMBL document CHEMBL1961873, “Compounds: GSK PKIS; Assays: Nanosyn kinase panel” (2012)
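Further: reported value is the mean percent inhibition of the kinase.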
